Results on 40 compounds are retold here after the supplement of paper PMC4206461.

The assay relates to Pseudomonas aeruginosa PA14 dppBCDF deletion mutant. Description: respiration area under curve with compound as sole nitrogen source, 24 h (OmniLog AUC (arbitrary units)); higher = more respiration / better utilisation as nitrogen source, active = 2000 or more; extreme values may be limits of the assay. The procedure: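 Biolog Phenotype MicroArray plates PM6-PM8: each di/tripeptide is the sole nitrogen source. Tetrazolium reduction was read in the OmniLog every 15 min for 24 h at 37°C and summarised as area under the respiration curve (arbitrary units). Values below 2000 count as no respiration. Strain is the dipeptide ABC transporter deletion mutant.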
Turning to `C[C@H](N)C(=O)N1CCC[C@H]1C(=O)O` (plate: PM6), the “respiration area under curve” value was 717 (inactive). For the compound `C[C@@H](N)C(=O)NCC(=O)O` (plate: PM8), the “respiration area under curve” value was 0 (inactive). As to `CC[C@H](C)[C@H](NC(=O)[C@@H](N)Cc1ccc(O)cc1)C(=O)O` (plate: PM8), the “respiration area under curve” value is 5950 (active). As for `CC[C@H](C)[C@H](N)C(=O)NCC(=O)O` (plate: PM6), the “respiration area under curve” value is 0 (inactive). Consider `C[C@H](N)C(=O)N[C@@H](CO)C(=O)O` (plate: PM6), for which the “respiration area under curve” value is 6740 (active). For `CC(C)[C@H](N)C(=O)N[C@@H](CCC(N)=O)C(=O)O` (plate: PM8), the “respiration area under curve” value is 1010 (inactive).

Consider `C[C@@H](O)[C@H](N)C(=O)N1CCC[C@H]1C(=O)O` (plate: PM7), for which the “respiration area under curve” value is 0 (inactive). Turning to `C[C@@H](NC(=O)CN)C(=O)O` (plate: PM8), the “respiration area under curve” value was 0 (inactive). Take `C[C@H](N)C(=O)N[C@@H](CC(N)=O)C(=O)O` (plate: PM6): the “respiration area under curve” value is 6980 (active). With `C[C@@H](N)C(=O)NCC(=O)NCC(=O)O` (plate: PM8), the “respiration area under curve” value was 0 (inactive). For `CSCC[C@H](N)C(=O)N[C@H](C(=O)O)C(C)C` (plate: PM7), the “respiration area under curve” value is 1430 (inactive). Consider `CC(C)[C@H](NC(=O)[C@@H](N)CC(=O)O)C(=O)O` (plate: PM6), for which the “respiration area under curve” value is 524 (inactive). For the compound `NC(=O)CC[C@H](NC(=O)[C@@H](N)CC(=O)O)C(=O)O` (plate: PM8), the “respiration area under curve” value was 5.25 (inactive). For `CC(C)C[C@@H](N)C(=O)N[C@@H](Cc1ccc(O)cc1)C(=O)O` (plate: PM8), the “respiration area under curve” value was 0 (inactive). With `CC(C)[C@H](NC(=O)[C@@H](N)CC(N)=O)C(=O)O` (plate: PM6), the “respiration area under curve” value is 4910 (active). For the compound `NCC(=O)NCC(=O)O` (plate: PM6), the “respiration area under curve” value is 98.5 (inactive). As to `C[C@H](N)C(=O)N[C@@H](Cc1ccccc1)C(=O)O` (plate: PM6), the “respiration area under curve” value is 5070 (active).

Take `N[C@@H](Cc1ccc(O)cc1)C(=O)N[C@@H](Cc1ccc(O)cc1)C(=O)O` (plate: PM7): the “respiration area under curve” value is 4900 (active). For `C[C@H](N)C(=O)N[C@@H](Cc1ccc(O)cc1)C(=O)O` (plate: PM6), the “respiration area under curve” value is 4510 (active). In the case of `CC(C)C[C@H](NC(=O)[C@@H](N)Cc1c[nH]c2ccccc12)C(=O)O` (plate: PM7), the “respiration area under curve” value is 1830 (inactive).

With `CC(NC(=O)C(N)CC(=O)O)C(=O)O` (stereo not given) (plate: PM8), the “respiration area under curve” value was 12.2 (inactive).

In the case of `O=C(O)[C@H](Cc1c[nH]c2ccccc12)NC(=O)[C@@H]1CCCN1` (plate: PM8), the “respiration area under curve” value is 358 (inactive).

For `C[C@@H](O)[C@H](NC(=O)CN)C(=O)O` (plate: PM6), the “respiration area under curve” value is 15.8 (inactive). `CC[C@H](C)[C@H](NC(=O)[C@@H](N)Cc1ccccc1)C(=O)O` (plate: PM7): the “respiration area under curve” value was 6010 (active). Turning to `CC(C)C[C@H](N)C(=O)N[C@@H](CC(N)=O)C(=O)O` (plate: PM8), the “respiration area under curve” value is 10700 (active). On to `C[C@H](NC(=O)CN)C(=O)O` (plate: PM6), for which the “respiration area under curve” value is 48.2 (inactive). `N[C@@H](CO)C(=O)N[C@@H](CO)C(=O)O` (plate: PM7): the “respiration area under curve” value is 988 (inactive). `CSCCC(N)C(=O)NC(CCSC)C(=O)O` (stereo not given) (plate: PM7): the “respiration area under curve” value is 0 (inactive). As for `C[C@H](NC(=O)[C@@H](N)CCC(=O)O)C(=O)O` (plate: PM8), the “respiration area under curve” value is 51.5 (inactive). Turning to `O=C(O)CC(NC(=O)C1CCCN1)C(=O)O` (stereo not given) (plate: PM7), the “respiration area under curve” value was 0 (inactive). The result for `C[C@H](N)C(=O)N[C@@H](CCC(N)=O)C(=O)O` (plate: PM8) reads 3540 (active). `NC(N)=NCCC[C@H](N)C(=O)N[C@@H](CCC(=O)O)C(=O)O` (plate: PM6): the “respiration area under curve” value was 8810 (active). The result for `NC(=O)C[C@H](N)C(=O)N[C@@H](CCC(=O)O)C(=O)O` (plate: PM6) reads 1590 (inactive); that for `NC(N)=NCCC[C@H](N)C(=O)N[C@@H](Cc1c[nH]c2ccccc12)C(=O)O` (plate: PM6), 7640 (active). Take `CSCC[C@H](N)C(=O)N[C@H](C(=O)O)[C@@H](C)O` (plate: PM8): the “respiration area under curve” value is 211 (inactive). `CC[C@H](C)[C@H](N)C(=O)N1CCC[C@H]1C(=O)O` (plate: PM6): the “respiration area under curve” value is 0 (inactive). For the compound `N[C@@H](Cc1c[nH]c2ccccc12)C(=O)N[C@@H](Cc1ccc(O)cc1)C(=O)O` (plate: PM7), the “respiration area under curve” value was 236 (inactive). Turning to `NC(N)=NCCC[C@H](NC(=O)[C@@H](N)Cc1c[nH]c2ccccc12)C(=O)O` (plate: PM7), the “respiration area under curve” value was 11800 (active).

On to `N[C@@H](Cc1ccc(O)cc1)C(=O)NCC(=O)O` (plate: PM7), for which the “respiration area under curve” value was 3760 (active).

With `CC[C@H](C)[C@H](NC(=O)[C@H](C)N)C(=O)O` (plate: PM8), the “respiration area under curve” value is 1150 (inactive).
